Results reported in PubChem BioAssay (Tox21).
Records with an inconclusive call do not appear. Where a call stands in place of a potency, no number is given. The source made the active and inactive calls. Calls follow the shape of the dose curve; as a rule, active = well fitted inhibition curve with a large enough effect in the repeat runs; inconclusive = weak or mixed curves; inactive = no such curve, though single readings can be large or run the other way.

Target: Estrogen receptor (Homo sapiens) (UniProt P03372)
Experiment: qHTS assay to identify small molecule antagonists of the estrogen receptor alpha (ER-alpha) signaling pathway using the BG1 cell line in the presence of 0.1 nM 17-beta-estradiol (AID 1259244); also: nearly all actives have a fitted effect of over 50% in size
Conditions: VM7Luc4E2 (BG1) ERE-luciferase, antagonist mode, 0.1 nM E2, 22 h; series mostly up to 92.4 µM
Source text: National Center for Advancing Translational Sciences [NCATS]
NIH Chemical Genomics Center [NCGC]
U.S. Environmental Protection Agency [EPA]
National Institutes of Environmental Health Sciences [NIEHS]
National Toxicology Program [NTP]
U.S. Food and Drug Administration [FDA]
Estrogen receptor (ER), a member of the nuclear hormone receptor plays an important role in development, metabolic homeostasis and reproduction. Two subtypes of ER, ER-alpha and ER-beta, have similar expression patterns with some uniqueness in both types. Endocrine disrupting chemicals (EDCs) and their interactions with steroid hormone receptors like ER causes disruption of normal endocrine function. Therefore, it is important to understand the effect of environmental chemicals in ER signaling pathway. For identifying ER antagonists, VM7Luc4E2 cell line was used to screen against Tox21 compound libraries.
VM7Luc4E2 cell line (provided by Denison MS, University of California) endogenously express full-length ER-alpha and is stably transfected with a plasmid containing four estrogen responsive elements (ERE) upstream of a luciferase reporter gene. The current screening for identification of ER-alpha inhibitors against Tox21 compound libraries used lower concentration (0.1 nM) of 17beta-Estradiol as a stimulator.
Tox21 Assay Protocol Summary:
VM7Luc4E2 cells were cultured in phenol red free assay medium containing 10% charcoal stripped FBS for 5 days prior to the assay. The cells were dispensed at 4,000 cells/well in 4 uL of assay medium into white wall/solid-bottom 1536-well plates (Corning Life Sciences, Corning, NY) using a Multidrop Combi (ThermoFisher Scientific, Waltham, MA) dispenser. After the assay plates were incubated at 37C and 5% CO2 for 24 hr, 23 nL of compounds dissolved in DMSO, positive controls or DMSO only was transferred to the assay plates by a Pintool station (Kalypsys, San Diego, CA). The transfer of compounds was followed by the addition of 1 uL of 0.1 nM (final concentration) agonist (17beta-Estradiol)/assay medium using a Flying Reagent Dispenser (FRD, Aurora Discovery, San Diego, CA). The plates were incubated at 37C and 5% CO2 for 22 hr. For luciferase reporter gene assay, 4 uL of ONE-Glo reagent (Promega Corporation, Madison, WI) was added to each well using the FRD and after 30 min incubation at room temperature luminescence intensity was measured using ViewLux plate reader (PerkinElmer, Shelton, CT).
Potency is read from the fitted curve at half-maximal effect.

Sequence of Estrogen receptor (Homo sapiens) (P03372 whole entry, looked up): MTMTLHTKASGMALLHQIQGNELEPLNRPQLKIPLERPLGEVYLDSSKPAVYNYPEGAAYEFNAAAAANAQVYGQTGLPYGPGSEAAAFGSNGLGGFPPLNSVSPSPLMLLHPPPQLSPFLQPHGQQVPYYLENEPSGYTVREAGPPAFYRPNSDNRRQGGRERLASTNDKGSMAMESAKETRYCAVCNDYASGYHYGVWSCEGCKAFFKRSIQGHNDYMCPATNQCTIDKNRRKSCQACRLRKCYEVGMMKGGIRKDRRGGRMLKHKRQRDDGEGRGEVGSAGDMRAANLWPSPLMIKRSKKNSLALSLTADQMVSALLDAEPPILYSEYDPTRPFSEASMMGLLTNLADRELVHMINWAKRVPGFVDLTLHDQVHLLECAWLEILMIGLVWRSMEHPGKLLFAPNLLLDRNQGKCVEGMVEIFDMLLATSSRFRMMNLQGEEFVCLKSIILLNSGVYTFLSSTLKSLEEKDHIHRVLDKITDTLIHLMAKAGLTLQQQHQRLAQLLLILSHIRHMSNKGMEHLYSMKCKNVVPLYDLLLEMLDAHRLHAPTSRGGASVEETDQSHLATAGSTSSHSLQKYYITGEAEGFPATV

Row | SMILES | Potency
1 | C=CC(C)(CCC=C(C)C)OC(=O)CC(C)C (stereo not given) | inactive
2 | C[C@H]1c2cccc(O)c2C(O)=C2C(=O)[C@]3(O)C(O)=C(C(N)=O)C(=O)[C@@H](N(C)C)[C@@H]3[C@@H](O)[C@@H]21 | inactive
3 | COc1ncnc(NS(=O)(=O)c2ccc(N)cc2)c1OC | inactive
4 | Cc1ccc(CO)cc1 | inactive
5 | O=C1NC(=O)c2cc([N+](=O)[O-])ccc21 | inactive
6 | CCCCOc1ccc(OCCCN2CCOCC2)cc1 | inactive
7 | CN1CC(=O)N2[C@H](c3ccc4c(c3)OCO4)c3[nH]c4ccccc4c3C[C@@H]2C1=O | inactive
8 | CCC(=O)OC | inactive
9 | CCOC(=O)/C=C/C(=O)OCC | inactive
10 | CCOC(=O)[C@H](CCc1ccccc1)N[C@@H](C)C(=O)N(CC(=O)O)C1Cc2ccccc2C1 | inactive
11 | O=C1c2ccccc2C(=O)C1c1ccc(Br)cc1 | inactive
12 | O=[N+]([O-])c1ccc(O/N=C/c2cc(Br)c(O)c(Br)c2)c([N+](=O)[O-])c1 | 30.5 µM (active)
13 | Cc1ccccc1S | inactive
14 | Oc1ccc(Cl)c2cccnc12 | 21.1 µM (active)
15 | CCC(C)COC(=O)CC(C)C (stereo not given) | inactive
16 | CN(C)CCC=C1c2ccccc2C=Cc2ccccc21 | inactive
17 | CC(C)=CCC/C(C)=C/CC/C(C)=C/C(=O)OCC(=O)[C@@]1(O)CC[C@H]2[C@@H]3CCC4=CC(=O)C=C[C@]4(C)[C@H]3[C@@H](O)C[C@@]21C | 26.6 µM (active)
18 | CC(C)=CC(=O)C=C(C)C | inactive
19 | CC(C)=CCC/C(C)=C/CC/C(C)=C/CCC(=O)OC/C=C(\C)CCC=C(C)C | inactive
20 | COc1ccccc1Oc1c(NS(=O)(=O)c2ccc(C(C)(C)C)cc2)nc(-c2ncccn2)nc1OCCO | inactive

Row | SMILES | Potency
21 | N#CCc1ccc(Cl)cc1Cl | inactive
22 | Cc1cc(O)c(C)c(C)c1O | inactive
23 | O=C1Cc2ccccc2N1c1c(Cl)cccc1Cl | 61.1 µM (active)
24 | Cc1ccco1 | inactive
25 | C/C=C/C=C/C=O | inactive
26 | C[C@]12CC[C@@H]3c4ccc(O)cc4CC[C@H]3[C@@H]1CC[C@@H]2OC(=O)CCC1CCCC1 | inactive
27 | C/C=C\C/C=C/CCCCCCCCOC(C)=O | inactive
28 | C(=C\c1ccccc1)/c1ccccc1 | inactive
29 | CC(=O)[C@H]1[C@H](C#N)C[C@H]2[C@@H]3CC=C4C[C@@H](O)CC[C@]4(C)[C@H]3CC[C@@]21C | inactive
30 | C=C1C[C@@]23CC[C@H]4[C@@](C)(CCC[C@@]4(C)C(=O)O[C@@H]4O[C@H](CO)[C@@H](O)[C@H](O)[C@H]4O)[C@@H]2CC[C@]1(O[C@@H]1O[C@H](CO)[C@@H](O)[C@H](O[C@@H]2O[C@H](CO)[C@@H](O)[C@H](O)[C@H]2O)[C@H]1O[C@@H]1O[C@H](CO)[C@@H](O)[C@H](O)[C@H]1O)C3 | inactive
31 | O=C1c2ccccc2C(=O)C1c1nc2ccccc2c(Br)c1O | inactive
32 | OCCN1CCN(CCCN2c3ccccc3Sc3ccc(Cl)cc32)CC1 | inactive
33 | O=c1cc(-c2ccccc2)oc2ccc3ccccc3c12 | inactive
34 | O=C(OCC(O)CO)c1ccccc1Nc1ccnc2cc(Cl)ccc12 (stereo not given) | inactive
35 | CCCCCCC(C)(C)C(=O)O | inactive
36 | CCCCC(CC)CN (stereo not given) | inactive
37 | C=CC(=O)[O-].C=CC(=O)[O-].[Zn+2] | inactive
38 | CC(C)c1nc(CN(C)C(=O)N[C@H](C(=O)N[C@@H](Cc2ccccc2)C[C@H](O)[C@H](Cc2ccccc2)NC(=O)OCc2cncs2)C(C)C)cs1 | inactive
39 | C/C=C(/C(=C/C)c1ccc(O)cc1)c1ccc(O)cc1 | inactive
40 | Cc1c(C)c2c(c(C)c1OC(=O)CCC(=O)OCCO)CC[C@@](C)(CCC[C@H](C)CCC[C@H](C)CCCC(C)C)O2 | inactive
